Source: PubChem BioAssay (several laboratories)
Myeloid diff 2 = promotes myeloid progenitor differentiation. 360,000 compounds, 1% hits. ER-HoxA9 myeloid progenitors, lysozyme-GFP differentiation, flow cytometry. AID 624256. calls only at 10 µM;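 active = normalized GFP-positive differentiation at or above the plate's own cutoff, the solvent-only control mean plus 3 SD; inconclusive = no clear call, values can overlap the other calls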;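 note: cells exposed to compound for four days before flow analysis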
RTF Ca sens act = increases calcium sensitivity of human cardiac regulated thin filaments. P19429+P45379. IANBD-labeled TnC RTF fluorescence at EC20 calcium; 0% EC20 calcium, 100% full calcium. activation, % at 7.2 µM. 340,000 compounds, 0.24% hits. AID 493008;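 active = activation above the mean over all tested compounds plus 3 SD, cut at about 30% in these data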;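 note: rise in fluorescence read as greater calcium sensitivity of cardiac thin filaments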
CRFR2-BP ag = CRF-BP/CRF-R2 complex agonism | HEK293 CRF-R2/CRF-BP, calcium dye fluorescence (FLIPR); percent of saturating CRF peptide response | activation, % at 13.2 µM | 350,000 compounds, 0.46% hits;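 active = activation of at least 50%, plus an integration ratio under a set limit after plate pattern correction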;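 note: plate controls were neutral control wells without compound for no effect and CRF at EC100 for full effect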
RTF Ca sens inh = cardiac RTF calcium desensitization. inhibition, % at 7.15 µM. AID 493244. IANBD-labeled cardiac RTF, Ca2+ fluorescence. 340,000 compounds, 0.12% hits;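 active = inhibition above the mean inhibition of all tested compounds plus 3 SD, cut at about 17% in these data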;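 note: assay run at fixed EC70 calcium of 1.6 mM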
CRFR2-BP antag = antagonists of CRF-binding protein/CRF-R2 receptor complex; HEK293 CRF-R2/CRF-BP, CRF-induced calcium fluorescence; inhibition, % at 11.8 µM; 350,000 compounds, 0.59% hits;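 active = inhibition of the ligand-induced calcium signal above about 50% at the single tested concentration, limit read from the data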
Active calls of the source: *; i = inactive; ? = inconclusive; nt = no result given; + = active, no number. Most compounds without a hit are left out; they make up all but 2.2% or so of the library.

SMILES	Myeloid diff 2	RTF Ca sens act	CRFR2-BP ag	RTF Ca sens inh	CRFR2-BP antag
CN1CCCN(S(=O)(=O)c2ccccc2)c2nc3ccccc3nc21	+	-5	0	-4	15
N#C/C(=N\Nc1ccc(Cl)cc1)C(=O)c1ccccc1	i	-8	44	6	83*
CN(C)S(=O)(=O)c1ccc2c(c1)C(=NNC(N)=O)c1cc(S(=O)(=O)N(C)C)ccc1-2	i	3	-1	1	-5
COc1cc(C)c(C(=O)CC(=O)c2c(C)cc(OC)cc2C)c(C)c1	+	nt	0	nt	-2
COc1ccc(S(=O)(=O)N(C)C[C@H]2Oc3c(NC(=O)C4CCCCC4)cccc3C(=O)N([C@H](C)CO)C[C@@H]2C)cc1	i	-3	-2	5	3
COc1ccc(C(=O)Nc2cc(Cl)ccc2OC(=O)c2ccc(OC)cc2)cc1	i	5	0	-4	-3
CCCC(C)C(=O)Nc1ccc(S(=O)(=O)Nc2nccs2)cc1 (stereo not drawn)	i	-1	-1	-2	3
Cc1ccc(-c2nn(-c3ccc(F)cc3)cc2C(=O)N2CCN(C3CCS(=O)(=O)C3)CC2)cc1 (stereo not drawn)	i	2	-1	3	-14
COc1ccc(N/N=C(\C#N)C(N)=O)cc1	i	-6	-1	11	6
CCC(C)c1ccccc1NC(=O)COC(=O)c1ccc2[nH]c3c(c2c1)CCCC3 (stereo not drawn)	+	4	1	7	-24
COc1ccc(NC(=O)CSc2nnc(N)s2)cc1S(=O)(=O)N1CCCCC1	i	0	-2	-10	-1
CCN1C(=O)/C(=C/C=C2\N(CC)c3cc(S(=O)(=O)N(C)C)ccc3N2c2ccccc2)SC1=S	+	166*	73*	-176	-52
CCC(=O)Nc1cc(Cl)ccc1N1CCN(C(=O)CC)CC1	i	1	-1	-3	81*
Cc1ncc(CN2CCN(Cc3ccccc3)C(CCO)C2)s1 (stereo not drawn)	+	-4	0	1	12
O=[N+]([O-])c1ccc(N2N=C(c3ccco3)CC2c2ccccc2)cc1 (stereo not drawn)	i	13	51*	-14	-122
Cn1c(SCC(=O)NC2CCCC2)nnc1C(F)(F)F	i	-4	1	3	3
CC1(C)OC(=O)N(CC(=O)Nc2ccccc2)C1(C)O (stereo not drawn)	i	5	-2	-13	8
COc1ccc(C2=NN(CN3C(=O)C(=O)c4ccccc43)C(c3cccc([N+](=O)[O-])c3)C2)cc1 (stereo not drawn)	i	3	0	-6	-12
COC(=O)c1ccccc1NS(=O)(=O)c1ccc(F)cc1	i	0	1	-3	-8
CC(c1ccco1)N(C(=O)c1ccccc1NS(=O)(=O)c1ccc(Cl)c([N+](=O)[O-])c1)c1ccccn1 (stereo not drawn)	i	-5	15	3	52*
Cc1ccc(NC(=O)CSc2nnnn2-c2ccc3c(c2)OCO3)cc1C	+	-2	0	2	12
O=c1[nH]cnc2c1nnn2C1OC(CO)C(O)C1O (stereo not drawn)	i	nt	nt	nt	nt
O=C(O)C1=C[C@@H](c2ccc(Br)cc2)C[C@@H](OCc2ccc(CO)cc2)O1	i	0	-1	11	76*
CSc1nsc(N/N=C/c2ccc3c(c2)OCO3)c1C#N	i	12	3	-21	11
O=C(CCc1ccc(O)cc1)NN=Cc1ccc2c(c1)OCO2	+	nt	0	nt	10
SMILES	Myeloid diff 2	RTF Ca sens act	CRFR2-BP ag	RTF Ca sens inh	CRFR2-BP antag
CCOc1ccc(CCNC(=O)c2cccc(NC3=NC4CS(=O)(=O)CC4S3)c2)cc1OCC (stereo not drawn)	i	-1	-6	1	50*
CC(OC(=O)Cn1cnc2c1c(=O)n(C)c(=O)n2C)C(=O)Nc1ccc(Cl)cc1 (stereo not drawn)	i	-1	0	1	-3
Cc1c(Cc2ccccc2)c(=O)oc2cc(OC(C)C(=O)NCC3CCC(C(=O)O)CC3)c(Cl)cc12 (stereo not drawn)	i	7	0	-6	0
COc1ccc(C(=O)NNC(=O)c2cccc(S(=O)(=O)N3CCOCC3)c2)cc1	i	-3	-1	3	2
Cc1ccc(-c2nnc(N(C)C(=O)c3cccnc3)s2)cn1	i	-6	-2	-2	8
CCOC(=O)C1=C(CCc2ccccc2)NC(=O)NC1c1ccc(C#N)cc1 (stereo not drawn)	i	-2	-2	-3	-6
CCCNS(=O)(=O)c1ccc(Oc2ncc(C(F)(F)F)cc2Cl)cc1	i	1	81*	-3	-77
COc1ccc(C2CCCN2C(=S)Nc2cccc(C)c2C)cc1OC (stereo not drawn)	i	3	0	7	3
Cc1cccc(C)c1NC(=O)Cn1cnc2c(=O)n(C)c(=O)n(C)c21	i	3	-1	-5	-2
COc1ccc(C2=NN(C)C(=NCc3ccccc3)SC2)cc1	i	-3	-3	1	62*
Cc1cccc(N2C(=O)C(O)=C(C(=O)c3cccs3)C2c2ccc(C(C)C)cc2)n1 (stereo not drawn)	i	-4	62*	-2	-1
Cc1ccc(S(=O)(=O)N2CCCN(C)c3nc4ccccc4nc32)cc1	+	8	3	-31	10
COc1ccc2[nH]cc(C=O)c2c1	i	-2	-1	-11	0
CCN(CC)C(=O)c1cccc(-c2csc(C(O)c3ccco3)n2)c1 (stereo not drawn)	+	nt	nt	nt	nt
CCOc1ccccc1NC(=S)N(Cc1cc2ccc(C)cc2[nH]c1=O)CC1CCCN1CC (stereo not drawn)	i	4	0	-21	-39
Cc1ccc(S(=O)(=O)N2C[C@H]3n4c(=O)ccc(=O)n4C[C@H](OC(=O)NC4CC4)[C@@]3(O)C2)cc1	+	nt	7	nt	12
Nc1nonc1C(=O)N/N=C/c1cc(Br)ccc1O	nt	nt	56*	nt	-36
CC(C)Cc1ccc([C@H](C)C(=O)O)cc1	i	3	0	-2	-3
COc1ccc(-n2ncc(C(C)NS(=O)(=O)c3cc(C)sc3C)c2C)cc1 (stereo not drawn)	i	nt	-5	nt	51*
O=C(O)c1cccc(NC(=O)c2ccccc2NC(=O)c2cccc([N+](=O)[O-])c2)c1	+	-1	-1	-5	10
Cc1ccc(/C=N/N2C(=O)c3ccccc3NC2c2ccc(C)cc2)cc1 (stereo not drawn)	+	-6	-2	-7	8
CC1(C(=O)NCc2ccco2)CCN1C(=O)C1(c2ccccc2)CC1 (stereo not drawn)	i	nt	nt	nt	nt
COc1cc(OC)cc(C(=O)Nc2ccc(S(=O)(=O)Nc3cnc4ccccc4n3)cc2)c1	i	nt	0	nt	65*
